Experiment [1] is described as follows: optical density shifts of acrAB sulA E. coli – strain DRC41, OD650, 48 h, E. coli filamentation inducer project, primary screen (AID 1152).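 Further: E. coli MC1000 strain DRC41 lacking acrAB efflux pump and sulA.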 Particulars: higher = more signal, called active from +8 up or from −8 down.
Experiment [2] is described as follows: probe aLefty1 binding on compound microarray – biochemical, small-molecule microarray, 635/667 nm fluorescence, primary screen (AID 1153).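 Further: score merges spot fluorescence with signal-to-noise ratio from the scanned slide images.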 The note with it: higher = more signal.
Experiment [3] can be described thus: plasmodial surface anion channel blockers, osmotic lysis – cell-based, P. falciparum Indochina, OD700, 1 h, primary screen (AID 1154). Particulars: P. falciparum Indochina infected RBC osmotic lysis, higher = more signal, called active from +8 up or from −8 down.
A short description of experiment [4]: plasmodial surface anion channel blockers, osmotic lysis – cell-based, P. falciparum Indochina, OD700, 2 h, primary screen (AID 1155).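 Further: lysis reports solute entry through the parasite surface anion channel PSAC.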 The note with it: P. falciparum Indochina infected erythrocytes, higher = more signal, called active from +8 up or from −8 down.
Experiment [5] in a line: changes in parasitized red cell lysis, either direction – P. falciparum Indochina, OD700, 3 h, PSAC antagonist project, primary screen (AID 1156). Particulars: P. falciparum-infected erythrocytes, osmotic lysis, higher = more signal, called active from +8 up or from −8 down.
A short description of experiment [6]: plasmodial surface anion channel blockers, osmotic lysis – cell-based, P. falciparum Indochina, OD700, 18 h, primary screen (AID 1157). The note with it: P. falciparum Indochina infected erythrocytes, osmotic lysis OD700, 18 h; higher = more signal, called active from +8 up or from −8 down.
A short description of experiment [7]: S6 kinase pathway phospho-S6 level changes – cell-based, A549, cytoblot, luminescence, serum-stimulated, primary screen (AID 1158).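 Further: serum-stimulated A549 lung adenocarcinoma cells; signal is phosphorylated S6 detected by cytoblot immunostaining with HRP secondary.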 The note with it: 5 h, higher = more signal.
Experiment [8] addresses NADPH oxidase 2 (Homo sapiens) (UniProt P04839). In words: compounds shifting NOX2 Amplex Red fluorescence – cell-based, HEK293-NOX2, PMA-stimulated, NOX inhibitor project, primary screen (AID 1159). Further: test concentration not given here. The note with it: 45 min, higher = more signal, called active from +8 up or from −8 down.
Experiment [9] concerns the target NADPH oxidase 4 (Homo sapiens) (UniProt Q9NPH5). The experiment can be described thus: compounds shifting NOX4 Amplex Red fluorescence – cell-based, HEK293-NOX4, tetracycline-induced, NOX inhibitor project, primary screen (AID 1160). Particulars: HEK293-NOX4, Amplex Red H2O2 fluorescence, 45 min; higher = more signal, called active from +8 up or from −8 down.
Experiment [10] has as its target NADPH oxidase 5 (Homo sapiens) (UniProt Q96PH1). In words: compounds shifting NOX5 Amplex Red fluorescence – cell-based, HEK293-NOX5, NOX inhibitor project, primary screen (AID 1161). The note with it: HEK293-NOX5, ionomycin, 45 min, higher = more signal.
A short description of experiment [11]: compound effects on lung adenocarcinoma cell viability – A549, calcein-AM fluorescence, 48 h, basal, profiling panel (AID 1162). Further: test concentration not given here. The note with it: higher = more signal.
The nature of experiment [12]: compound effects on differentiated 3T3-L1 adipocyte viability – cell-based, 3T3-L1 adipocytes, calcein-AM fluorescence, 48 h, basal, profiling panel (AID 1163). Further: test concentration not given here. The note with it: 3T3-L1 adipocytes viability, higher = more signal.
The nature of experiment [13]: compound effects on hepatocellular carcinoma cell viability – HepG2, calcein-AM fluorescence, 48 h, basal, profiling panel (AID 1164). Further: test concentration not given here. The note with it: higher = more signal.
The nature of experiment [14]: compound effects on multiple myeloma cell viability – MM1S, calcein-AM fluorescence, 48 h, basal, profiling panel (AID 1165).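 Further: viability of MM1S multiple myeloma cells under basal unstimulated conditions; test concentration not given here.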 Particulars: higher = more signal.
The nature of experiment [15]: calcein-AM signal in unstimulated myeloma cells – cell-based, calcein-AM fluorescence, 48 h, PK04 Diversity Set, profiling panel (AID 1166).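 Further: cells grown under basal conditions without added stimulus; test concentration not given here.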 Particulars: RPMI8226 myeloma viability, higher = more signal.
The nature of experiment [16]: JC-1 mitochondrial signal, unstimulated HepG2 cells – cell-based, JC-1 fluorescence, 24 h, 100 nL compound, profiling panel (AID 1167). Further: test concentration not given here. The note with it: HepG2 mitochondrial potential, higher = more signal.
Experiment [17] is described as follows: JC-1 mitochondrial signal, unstimulated adipocytes – cell-based, JC-1 fluorescence, 3T3-L1 adipocytes, 24 h, 100 nL compound, profiling panel (AID 1168). Further: test concentration not given here. The note with it: JC-1 mitochondrial fluorescence, higher = more signal, called active from +8 up or from −8 down.
Experiment [18] in a line: JC-1 mitochondrial signal, unstimulated myeloma cells – cell-based, JC-1 fluorescence, RPMI8226, 24 h, 100 nL compound, profiling panel (AID 1169). Further: test concentration not given here. The note with it: JC-1 mitochondrial potential fluorescence, higher = more signal.
The nature of experiment [19]: JC-1 mitochondrial signal, unstimulated MM1S myeloma – cell-based, JC-1 fluorescence, 24 h, 100 nL compound, profiling panel (AID 1170). Further: test concentration not given here. Particulars: MM1S mitochondrial potential, higher = more signal.
Experiment [20] is described as follows: resazurin metabolic signal in A549 cells – cell-based, resazurin fluorescence, 24 h, PK04 Diversity Set, profiling panel (AID 1171). Further: test concentration not given here. The note with it: A549 viability, higher = more signal, called active from +8 up or from −8 down.

Results on five compounds are retold here after PubChem BioAssay.

Calls of active or inactive are those of the source.

Chain of NADPH oxidase 4 (Homo sapiens) (Q9NPH5 whole entry, looked up): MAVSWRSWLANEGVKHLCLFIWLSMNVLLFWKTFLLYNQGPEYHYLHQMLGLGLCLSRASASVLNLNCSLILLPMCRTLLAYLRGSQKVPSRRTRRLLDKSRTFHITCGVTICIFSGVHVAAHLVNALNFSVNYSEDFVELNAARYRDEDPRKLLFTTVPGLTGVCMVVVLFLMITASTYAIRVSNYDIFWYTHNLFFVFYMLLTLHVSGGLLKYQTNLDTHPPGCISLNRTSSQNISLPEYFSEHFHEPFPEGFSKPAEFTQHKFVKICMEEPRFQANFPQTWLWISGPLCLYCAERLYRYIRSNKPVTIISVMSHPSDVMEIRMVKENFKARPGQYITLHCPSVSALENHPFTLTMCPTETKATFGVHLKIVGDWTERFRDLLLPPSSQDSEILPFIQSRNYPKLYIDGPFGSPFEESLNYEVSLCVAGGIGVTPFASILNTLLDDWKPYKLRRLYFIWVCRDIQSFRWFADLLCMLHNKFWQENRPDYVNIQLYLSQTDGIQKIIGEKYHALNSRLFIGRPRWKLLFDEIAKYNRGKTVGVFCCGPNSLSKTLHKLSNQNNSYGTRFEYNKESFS
Chain of NADPH oxidase 2 (Homo sapiens) (P04839 whole entry, looked up): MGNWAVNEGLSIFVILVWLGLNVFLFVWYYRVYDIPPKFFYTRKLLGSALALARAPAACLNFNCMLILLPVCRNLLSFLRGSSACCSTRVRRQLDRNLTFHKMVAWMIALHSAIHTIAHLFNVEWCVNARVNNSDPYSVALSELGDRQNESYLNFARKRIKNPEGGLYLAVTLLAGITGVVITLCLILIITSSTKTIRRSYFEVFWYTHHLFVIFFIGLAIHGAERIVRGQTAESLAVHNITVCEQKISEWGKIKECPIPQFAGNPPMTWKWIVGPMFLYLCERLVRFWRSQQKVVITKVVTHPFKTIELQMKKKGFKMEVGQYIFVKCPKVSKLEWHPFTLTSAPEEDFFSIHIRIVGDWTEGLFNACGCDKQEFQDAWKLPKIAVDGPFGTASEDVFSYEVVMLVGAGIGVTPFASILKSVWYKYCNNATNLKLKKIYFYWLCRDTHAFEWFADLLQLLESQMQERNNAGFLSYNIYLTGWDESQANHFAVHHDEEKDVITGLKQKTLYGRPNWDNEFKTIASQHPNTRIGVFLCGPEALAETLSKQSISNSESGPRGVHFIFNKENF
Chain of NADPH oxidase 5 (Homo sapiens) (Q96PH1 whole entry, looked up): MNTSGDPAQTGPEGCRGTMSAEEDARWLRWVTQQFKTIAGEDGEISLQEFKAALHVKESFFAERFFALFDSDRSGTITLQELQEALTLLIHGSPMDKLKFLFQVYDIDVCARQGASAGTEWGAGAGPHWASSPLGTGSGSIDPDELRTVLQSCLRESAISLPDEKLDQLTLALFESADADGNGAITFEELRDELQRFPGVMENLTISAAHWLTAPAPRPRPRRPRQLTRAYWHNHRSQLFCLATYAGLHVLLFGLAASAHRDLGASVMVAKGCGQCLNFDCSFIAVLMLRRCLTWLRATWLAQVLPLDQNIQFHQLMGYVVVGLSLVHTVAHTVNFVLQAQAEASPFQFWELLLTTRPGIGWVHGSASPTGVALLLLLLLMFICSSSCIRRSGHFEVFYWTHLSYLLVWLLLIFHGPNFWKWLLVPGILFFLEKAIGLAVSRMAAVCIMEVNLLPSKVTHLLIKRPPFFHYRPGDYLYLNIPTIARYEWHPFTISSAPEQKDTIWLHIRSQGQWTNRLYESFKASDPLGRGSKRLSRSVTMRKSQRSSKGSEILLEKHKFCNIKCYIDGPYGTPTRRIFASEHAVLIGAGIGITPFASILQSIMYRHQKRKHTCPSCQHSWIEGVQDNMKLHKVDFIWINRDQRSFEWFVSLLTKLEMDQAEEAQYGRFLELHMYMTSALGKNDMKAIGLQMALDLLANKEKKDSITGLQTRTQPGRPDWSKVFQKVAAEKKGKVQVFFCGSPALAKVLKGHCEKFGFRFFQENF

Take `CSCC[C@@H]1NC(=O)CC=C[C@@H](C)COC(=O)[C@H](CCSC)NC(=O)CC=C[C@@H](C)COC1=O`: the z-score in experiment [1] is -0.77 (inactive); in [3], -0.138 (inactive); in experiment [4], -0.774 (inactive); in [5], -1.73 (inactive); in [6], -1.85 (inactive); in [7], 0.214. The z-score was -1.26 (inactive) in experiment [8]; 0.731 (inactive) in experiment [9]; 1.5 in [10]; 0.364 in experiment [11]; 1.7 in experiment [12]; 0.0574 in [13]. For the same compound, the z-score in experiment [14] was 0.0493; in experiment [15], 0.0542; in experiment [16], 0.79; in experiment [17], 0.647 (inactive); in experiment [18] it was 0.508; in experiment [19] it was 0.388. Moreover, the z-score in experiment [20] is 0.376 (inactive). The compound also gave a composite z-score in experiment [2] of -0.0559.

Turning to `O=C1O[C@H](c2ccccc2)[C@H](c2ccccc2)N2[C@H]1[C@@H](C(=O)NC[C@H](O)c1ccccc1)[C@]1(C(=O)Nc3ccc(C#CC4=CCCCC4)cc31)[C@H]2c1ccc(OCCO)cc1`, the z-score is -0.266 (inactive) in [1]; 3.76 (inactive) in experiment [3]; 2.55 (inactive) in experiment [4]; 0.0828 (inactive) in [5]; 2.26 (inactive) in experiment [6]; -0.099 in experiment [7]. For the same compound, the z-score in experiment [8] is 1.13 (inactive); in experiment [9], 0.611 (inactive); in experiment [10], 1.32; in [11], 0.0545; in experiment [12], -0.405; in [13], -0.674. Also, the z-score in experiment [14] was -1.24; in experiment [15], -2.29; in [16], -2.36; in experiment [17], 1.27 (inactive); in experiment [18] it was -1.34; in experiment [19] it was -1.52. Besides, the z-score in [20] is -0.527 (inactive). Also, the composite z-score in experiment [2] turned out to be 0.0248.

With `CN1C(=O)C2C=CC(C(O)c3ccc(N(C)C)cc3)N(Nc3ccc([N+](=O)[O-])cc3[N+](=O)[O-])C2C1=O` (stereo not given), the z-score in [1] was -0.692 (inactive); in [3] it was 2.33 (inactive); in experiment [4] it was 1.27 (inactive); in experiment [5], -0.169 (inactive); in [6], 1.05 (inactive); in experiment [7], -0.444. Further, the z-score is -0.742 (inactive) in experiment [8]; -1.39 (inactive) in [9]; -0.0769 in experiment [10]; 1.09 in [11]; -0.459 in [12]; -0.0167 in experiment [13]. The z-score is -0.126 in experiment [14]; -0.4 in [15]; -0.672 in experiment [16]; -1.06 (inactive) in experiment [17]; 0.0429 in experiment [18]; -0.0883 in [19]. Moreover, the z-score in [20] was 0.0697 (inactive). The compound further gave a composite z-score in experiment [2] of 0.719.

On to `CN(C)C(=O)[C@@]1(Cc2ccccc2N=[N+]=[N-])N=C(c2ccc(OCCCO)cc2)O[C@H]1c1ccccc1CN=[N+]=[N-]`, for which the z-score in [1] is 1.04 (inactive); in experiment [3], 17.8 (active); in [4], 2.5 (inactive); in experiment [5], 2.73 (inactive); in [6] it was -0.682 (inactive); in [7] it was 1.01. Also, the z-score in experiment [8] is -1.52 (inactive); in [9], 1.06 (inactive); in experiment [10], 0.474; in experiment [11], -0.996; in [12], 1.16; in experiment [13], -1.23. Further, the z-score was -2.91 in [14]; -3.39 in experiment [15]; 2.17 in [16]; 0.618 (inactive) in experiment [17]; -0.904 in experiment [18]; -0.679 in [19]. The z-score in [20] is 0.276 (inactive). This compound also yielded a composite z-score in experiment [2] of 0.635.

As to `CCOC(=O)C[C@H]1[C@H](OC(=O)c2ccccc2-c2ccccc2)[C@@H](NC(=O)C2CCCCC2)c2cc(OCCCO)ccc2N1C(=O)c1ccccc1`, the z-score was 1.99 (inactive) in [1]; 1.97 (inactive) in [3]; 0.718 (inactive) in experiment [4]; 0.217 (inactive) in experiment [5]; 0.402 (inactive) in [6]; -0.073 in experiment [7]. The z-score is 0.629 (inactive) in experiment [8]; 0.936 (inactive) in [9]; -1.64 in experiment [10]; -0.675 in experiment [11]; 1.22 in experiment [12]; -0.294 in [13]. Also, the z-score in experiment [14] was -0.402; in [15], -1.33; in [16], 3.59; in experiment [17] it was 0.75 (inactive); in experiment [18], -0.545; in experiment [19], 0.109. Besides, the z-score in experiment [20] was -0.0403 (inactive). The same compound displayed a composite z-score in experiment [2] of -0.191.
